The whole screen tested about 69,000 compounds, of which about 8,600 (12%) showed an effect of 50% or more. What follows is part of a selection rich in strong results, with near analogues and random picks from the rest.
These molecules were tested on Plasmodium berghei (assay: Screen against P. berghei liver stage (PbLuc), transformed with Luciferase, at 10uM). Conditions: tested at 10 uM.
Format: functional, HepG2

Structure (SMILES)	INHIBITION
c1ccc2sc(N3CCC4(CCCN4Cc4ncc[nH]4)CC3)nc2c1	51.6%
CO[C@@H]1CCN(S(=O)(=O)c2cccnc2)[C@@H]2CN(CC3CC3)C[C@@H]21	53.2%
CN1CCN(C2CCN(c3ccnc(-c4ccccc4)n3)CC2)C1=O	91.1%
COc1cccc(CCC2CCCN(C(=O)c3cnccn3)C2)c1 (stereo not drawn)	81.1%
Cc1nnc([C@]23COC[C@H]2CN(S(=O)(=O)c2cccnc2)C3)o1	-2.26%
O=c1cc(-c2ccc(F)cc2)nc2n1CCCCC2	7.25%
Cc1nccn1[C@@H]1CC[C@@H](N(C)S(=O)(=O)c2ccccc2F)[C@H]1O	-0.05%
COc1ccc(Cn2ccnc2)cc1F	-20.7%
Cc1nc(C2(O)CCCNCC2)sc1CCOc1ccc(F)c(F)c1 (stereo not drawn)	46%
Cc1cnn(CC2CCCCN2Cc2cc(C)no2)c1 (stereo not drawn)	4.245%
O=C(Cn1nc2c(cc1=O)CCCC2)NC(Cc1ccccc1)C(=O)O (stereo not drawn)	-30.4%
CN1CCN(C2CCN(Cc3nc(-c4ccoc4)no3)CC2)C1=O	59.4%
CSc1ncccc1C(=O)NCCC(O)c1ccco1 (stereo not drawn)	53.2%
Cc1ccccc1N1CC(c2nnc(N)s2)CC1=O (stereo not drawn)	-37.1%
CN1C(=O)C2(CCN(Cc3nccn3C)CC2)c2ccccc21	-19.6%
COc1ccc(C[C@H]2CNCC[C@@H]2OCC2CC2)cc1	-51.6%
Cc1cccc(N2CCc3ncc(CNS(C)(=O)=O)n3CC2)n1	22.4%
Cc1cc(C)n(CC(=O)N2CCCCC2CCN2CCCC2=O)c(=O)n1 (stereo not drawn)	44.2%
Cc1nccn1CC1CCCN(Cc2ccc(-c3cccnc3)cc2)C1 (stereo not drawn)	66.7%
CN1CCN(C(=O)COCc2nc(-c3ccncc3)no2)CC1	11.4%
O=C(NS(=O)(=O)Cc1ccc(F)cc1)C1CCOc2ccccc21 (stereo not drawn)	50.7%
Cc1cc(NCC2CCCCC2)n2ncnc2n1	9.8%
O=C1CC(c2cccnc2)C2(CCN(S(=O)(=O)C3CC3)CC2)N1 (stereo not drawn)	9.67%

Structure (SMILES)	INHIBITION
COc1ccc2c(c1)C(C(=O)N(C)CCn1ccnc1C)CC(=O)N2 (stereo not drawn)	13.7%
CC(C)Sc1ccc(C(C)Nc2nc3c(cnn3C)c(=O)[nH]2)cc1 (stereo not drawn)	76.8%
O=C(NCc1cc(N2CCOCC2)ncn1)c1cccc(CO)n1	71.1%
C[C@@H]1CN(C(=O)c2ccccc2F)C[C@]12CCN(CCN(C)C)C2=O	11.2%
COCc1cnc2n1CCN(C(=O)C1=CCCCC1)C2C (stereo not drawn)	14.2%
CCc1c(C)nc(N)nc1NCCSCc1[nH]cnc1C	69.4%
CN(C)S(=O)(=O)N1C[C@@H]2C[C@H](C(=O)NCc3ccccc3)[C@H](C1)O2	21.5%
COCCOc1cccc(CNCc2ccc(-n3cncn3)nc2)c1	-9.8%
Cc1ccc(CN2CCn3c(C(=O)N(C)C)cnc3C2)cc1	41.6%
COC(=O)c1cccc2nc([C@H]3CCN(Cc4ccccc4F)C3)oc12	-61.5%
O=C(CSc1ccc(Br)cc1)NS(=O)(=O)c1ccc2c(c1)OCCO2	30.55%
CCC(C)NC(=O)c1ccc(NC(=O)CCc2ccncc2)c(C)c1 (stereo not drawn)	39%
COc1c(C2CCCN2Cc2nnc(C3CC3)n2C)c(C)nn1C (stereo not drawn)	5.94%
CCN(CC)C1CCN(C(=O)NCc2c(C)noc2C)CC1	50.1%
Cn1cc(CCNC(=O)c2cc3ccccc3nc2N2CCCC2)cn1	59.4%
CC(C)c1nn(C)c(N(C)C)c1CNC1CCOc2c(F)cccc21 (stereo not drawn)	-12.5%
CCOCC1CN(Cc2ccc3c(c2)OCO3)Cc2nccn2C1 (stereo not drawn)	29%
CCC(=O)c1ccc(OCC(=O)NC(C)Cc2cc(C)n[nH]2)cc1 (stereo not drawn)	27.6%
CCCC(NC(=O)c1ccc(C)cc1C)c1nnn[nH]1 (stereo not drawn)	43.1%
CN(CCOc1ccccc1)C(=O)Nc1cccn(C)c1=O	82.4%
NC(=O)C1CCN(C(=O)Cc2cnc(-c3c(Cl)cccc3Cl)s2)CC1	37.9%
CCN(CC)S(=O)(=O)NCC1Cc2ccccc2O1 (stereo not drawn)	7.65%
CC(C)(C)C1SCC(=O)Nc2c1c(O)nn2C1CCCCC1 (stereo not drawn)	37.4%

Structure (SMILES)	INHIBITION
CCC(=O)Nc1c(C)nn(COc2cccc(F)c2)c1C	26.7%
O=C(CCn1c(C(F)(F)F)cc2cccnc21)N1CCCC1	12.3%
NC(=O)NCC(=O)N1C[C@@H]2CC[C@H]1CN(Cc1cscn1)C2	7.3%
CC(C)CCN1CCCC(Cn2cc(CCO)nn2)C1 (stereo not drawn)	6.69%
CCOC(=O)C1CCN(c2cc(C(=O)N3CCCCC3)nc(C)n2)CC1	9.52%
CN(CCOc1cccc(CNS(C)(=O)=O)c1)C1CCOCC1	39.5%
COc1cc(C2SCC(=O)Nc3[nH]ncc32)cc2c1OCO2 (stereo not drawn)	30.2%
CCN(CC)C(=O)c1ccc(Cl)c(NC(=O)c2cc[nH]n2)c1	9.41%
Cc1ccnc(N2CCN(Cc3ccccc3)CC(O)C2)c1 (stereo not drawn)	43.9%
Nc1nc2c(c(N3CCCC3)n1)CCN(Cc1ccccn1)CC2	41.5%
COc1ccc(CCC(=O)Nc2ccncc2C)cc1	12.8%
CCc1c(C)nc2ccccc2c1N1CCC(O)CC1	24.4%
COc1ccc2[nH]cc(C(=O)N3C[C@@H](O)[C@H](N4CCOCC4)C3)c2c1	29.5%
CN(C1CCCC1)C(C)(C)C(=O)NCCS(C)(=O)=O	42.4%
O=c1c(NCCc2ccc(O)cc2)c(NCc2ccccn2)c1=O	23.7%
Cc1nc(C2CCCN2C(=O)c2csc3c2CCCC3)no1 (stereo not drawn)	15.3%
CC(=O)NCc1ccc(C(=O)N2CCCC2c2cnn(C)c2)s1 (stereo not drawn)	-25.9%
Cc1noc(C)c1CN(C)CC(=O)Nc1ccnn1C(C)C1CC1 (stereo not drawn)	-72.5%
Cc1ccc(C(=O)N2CCCCC2CNC(N)=O)cc1F (stereo not drawn)	44.3%
CCc1cc2c(N3CCCC(c4ccn[nH]4)C3)ncnc2s1 (stereo not drawn)	-1.76%
Cc1nc(C)n(CC2CCCCN2CC(=O)Nc2cc(C)on2)n1 (stereo not drawn)	15.5%
Cc1ccc(CN2CCC3(CC2)CN(C(=O)c2cnccn2)CCO3)o1	-14.2%
